Assay results as given in PMC4336329 (PLoS ONE, 2015).
The campaign covered roughly 310,000 compounds. About 14,000 (4.5%) showed an effect of 50% or more. The effect is printed as a negative number. Only a selection was taken, and strong results are over-represented in it overall.

These molecules were tested against human ether-à-go-go-related gene (hERG) potassium channel (human, UniProt Q12809) (assay: primary screen, population patch clamp on CHO cells stably expressing hERG; higher = less effect of the substance).
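Also: peak tail current of the secondary pulse compared with the same well before compound.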

human ether-à-go-go-related gene (hERG) potassium channel, sequence (Q12809 whole entry, looked up): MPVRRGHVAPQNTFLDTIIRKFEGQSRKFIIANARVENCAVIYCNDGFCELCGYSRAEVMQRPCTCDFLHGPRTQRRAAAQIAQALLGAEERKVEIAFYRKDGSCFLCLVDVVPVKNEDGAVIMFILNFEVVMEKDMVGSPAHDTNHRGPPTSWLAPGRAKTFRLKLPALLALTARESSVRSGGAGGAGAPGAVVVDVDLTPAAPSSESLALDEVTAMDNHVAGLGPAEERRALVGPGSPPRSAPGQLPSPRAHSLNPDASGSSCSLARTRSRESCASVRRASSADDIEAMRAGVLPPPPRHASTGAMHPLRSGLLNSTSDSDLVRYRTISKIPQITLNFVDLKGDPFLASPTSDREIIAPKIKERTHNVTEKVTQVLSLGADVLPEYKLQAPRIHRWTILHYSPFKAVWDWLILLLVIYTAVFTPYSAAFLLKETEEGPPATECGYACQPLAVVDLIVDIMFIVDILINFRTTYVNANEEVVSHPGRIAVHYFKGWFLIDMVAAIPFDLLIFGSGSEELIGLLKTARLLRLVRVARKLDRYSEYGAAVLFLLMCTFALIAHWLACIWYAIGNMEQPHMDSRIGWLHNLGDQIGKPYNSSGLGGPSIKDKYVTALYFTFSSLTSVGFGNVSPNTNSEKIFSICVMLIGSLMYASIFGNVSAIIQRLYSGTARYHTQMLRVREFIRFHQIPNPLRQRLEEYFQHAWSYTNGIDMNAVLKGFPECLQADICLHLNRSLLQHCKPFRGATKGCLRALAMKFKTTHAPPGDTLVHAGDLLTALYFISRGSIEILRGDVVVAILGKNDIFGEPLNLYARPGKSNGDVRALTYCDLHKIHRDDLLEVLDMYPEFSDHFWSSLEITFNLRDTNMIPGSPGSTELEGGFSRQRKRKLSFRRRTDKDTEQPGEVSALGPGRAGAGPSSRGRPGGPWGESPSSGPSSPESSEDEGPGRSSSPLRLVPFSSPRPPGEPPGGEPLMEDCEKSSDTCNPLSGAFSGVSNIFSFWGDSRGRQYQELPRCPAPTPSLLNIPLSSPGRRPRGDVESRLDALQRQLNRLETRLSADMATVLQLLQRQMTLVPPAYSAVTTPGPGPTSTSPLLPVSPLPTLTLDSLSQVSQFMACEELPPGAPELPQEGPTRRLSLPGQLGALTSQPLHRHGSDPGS

SMILES	hERG current change (%, negative = inhibition) at 10uM [%]
CCCCNC(=O)[C@H]1N2C(=O)c3c(ccc(OC)c3OC)C2SC1(C)C (stereo partly drawn)	12.8
CCC(C(=O)NC1CC1)n1nc(C)c2c(C)n(-c3ccccc3)nc2c1=O (stereo not drawn)	8.02
Clc1ccc(-c2c[n+]3c(n2-c2ccccc2)SCC3)cc1.[Cl-]	-62.7
Cc1ccc(Cl)cc1N1CCN(C(=O)CCCn2c(=O)c3cccn3c3cccnc32)CC1	-15.1
CCC(C(=O)Nc1cc(C)cc(C)n1)c1ccccc1 (stereo not drawn)	-23.6
O=S(=O)(Nc1ccc(Br)cc1)c1cccc2nonc12	5.71
Cc1cc(C)nc(/N=C(\N)Nc2ccc([N+](=O)[O-])cc2)n1	-25
Cc1cccn2cc(CNc3ccccc3)nc12	-4.15
Cc1ccc(C)c(S(=O)(=O)NCC(c2ccco2)N2CCc3ccccc3C2)c1 (stereo not drawn)	-9.3
NC(=O)C[n+]1cccc(C(N)=O)c1.[Cl-]	12.8
CCOc1ccccc1NC(=O)COc1cccc(-n2cnnn2)c1	-27.2
C=CCOC(=O)/C(=C\c1ccccc1)NC(=O)c1ccco1	1.97
CCCCCC#CCN1CCN(C23CC4CC(CC(C4)C2)C3)CC1	-58.6
COc1ccccc1N1CCN(CC(O)COc2ccc3c(c2)CCC3)CC1.Cl (stereo not drawn)	-74.2
O=C(Nc1ccccc1Cl)C1CCCN(c2ncnc3c2nc2n3CCCCC2)C1 (stereo not drawn)	-59.4
CCCCNC(=O)C1CCN(S(=O)(=O)N2CCOCC2)CC1	5.58
CSCC(=O)N1CCCC(C(=O)c2cc(F)ccc2F)C1 (stereo not drawn)	-1.1
COC(=O)C1=C(C)Nc2c(c(=O)n(C)c(=O)n2C)C1c1cccnc1 (stereo not drawn)	-2.61
O=C(c1ccco1)N1CCN(Cc2cn[nH]c2-c2cccc3ccccc23)CC1	-29.1
O=C(NCc1cccnc1)C1CCCN(S(=O)(=O)c2ccc(Br)cc2)C1 (stereo not drawn)	-41.6
COc1ccc(CCNCc2ccc(OC)c(OC)c2OC)cc1	-37.6
COc1ccc(CCNC(=O)C2CCC(=O)N(C3CCCCCC3)C2)cc1 (stereo not drawn)	8.9
Cc1ccc(C(=O)N2CCC(C(=O)NCc3ccco3)CC2)cc1	-11.3
COc1ccc(C(=O)NC2CC2)cc1OC1CCN(C/C=C/c2ccccc2)CC1	-79.9

SMILES	hERG current change (%, negative = inhibition) at 10uM [%]
COc1cccc(OC)c1OCC(O)CN1CCN(c2ccccc2)CC1.Cl (stereo not drawn)	-33.3
COc1cccc(N2CCN(C(=O)CCc3nnc4ccc(N5CCOCC5)nn34)CC2)c1	-7.05
CCCCOC(=O)c1ccc(NC(=O)C(=O)NCCN(C)C)cc1	-28.9
O=C(CNC(=O)c1ccco1)OCc1ccc(C(=O)c2ccccc2)cc1	-69.2
CC(=O)c1ccc(NC(=O)CSc2nc(=O)n(CCN3CCOCC3)c3c2CCC3)cc1	-7.74
Cc1ccc(C(=O)NC2CCN(S(=O)(=O)c3ccc(F)cc3)CC2)cc1	11.6
C=CCc1ccc(OCC(O)CN2CCCCC2C)c(OC)c1.Cl (stereo not drawn)	-55.1
Cn1cc(/C=C2\SC(=S)N(NC(=O)c3ccccc3)C2=O)c2ccccc21	10.6
O=C(Cn1cnc2c(cnn2-c2ccccc2Cl)c1=O)N1CCc2ccccc21	-0.441
Cc1ccc(-n2c(SCC(=O)N/N=C/c3c(C)nn(-c4ccccc4)c3C)nc3ccccc3c2=O)cc1	-7.33
COc1c(C)cc(C(=O)C2CCCN(Cc3ccc(Oc4ncccn4)cc3)C2)cc1C (stereo not drawn)	-68.9
Cc1ccc(S(=O)(=O)NC(=O)Nc2ccc(C)cn2)cc1	14.6
O=C(COc1cccc2cccnc12)NNC(=S)Nc1ccccc1	-25.8
CCN(CC)S(=O)(=O)c1ccc(N2CCN(C)CC2)c(NC(=O)c2cc(=O)c3ccccc3o2)c1	-18.4
COc1cccc(CN(C)C(=O)c2ccc(OCC(=O)Nc3cccc(C(F)(F)F)c3)c(OC)c2)c1	-26.2
Cc1n[nH]c(=S)n1/N=C/c1ccc(OCc2ccc(Cl)cc2Cl)cc1	11.1
Cc1ccc2c(c1)NC(=O)C(CC(=O)NCCCN1CCCCC1)O2 (stereo not drawn)	-0.113
COc1cccc(COc2ccc(N(C)S(=O)(=O)c3ccccc3)cc2)c1	3.08
Cc1cc(=O)oc(C)c1C(=O)N[C@@H]1CCCCNC1=O	7.72
O=S(=O)(Oc1ccccc1C(=S)N1CCOCC1)c1ccc(Cl)cc1	3.56
COc1ccc(Nc2nc(-c3cccs3)nc3ccccc23)cc1S(=O)(=O)N1CCOCC1	-17.5
Cc1ccc(-c2noc(C3CCCN(C(=O)c4ccccc4Br)C3)n2)cc1 (stereo not drawn)	0.00198
CSc1cccc(NC(=S)NCCCN2CCN(c3ccc(F)cc3)CC2)c1	-66.7
CC(CN1C(C)CCCC1C)OC(=O)c1cccc(F)c1.Cl (stereo not drawn)	-13

SMILES	hERG current change (%, negative = inhibition) at 10uM [%]
Cl.O=C1CSC(c2ccccc2F)N1CCN1CCCCC1 (stereo not drawn)	-10.6
COc1ccc(C2=NN(C(=O)CSc3nc(=O)n4cc(C)ccc4n3)C(c3ccc(C)cc3)C2)cc1 (stereo not drawn)	-16.2
Cc1ccc2nc(N(CCCN(C)C)C(=O)c3ccc(Br)s3)sc2c1.Cl	-44.3
O=C(CSc1oc(-c2cccs2)nc1S(=O)(=O)c1ccccc1)NC1CCCCC1	17.7
Cc1nc2ccccn2c1C(=O)Nc1ccc(Cl)cc1	1.65
O=C1N/C(=N\N=C\c2cccs2)SC1Cc1ccc(Cl)c(Cl)c1 (stereo not drawn)	16.1
COc1cc(-c2nn3c(COc4ccccc4)nnc3s2)cc(OC)c1OC	14.8
CC(C)C[C@H]1CN=C(Nc2ccccc2)N1CC1CCC(C)CC1 (stereo partly drawn)	-50.3
O=C(NNC(=O)c1ccc(-n2cncn2)c([N+](=O)[O-])c1)c1cccc(Cl)c1	-26.3
Cc1ccccc1NC(=O)NCCCN1CCN(C2CCCCC2)CC1	-9.26
Cc1cc(Cl)ccc1OCC(=O)N/N=C/c1ccncc1	-14.9
O=C(Cn1nc(C(F)F)cc1C1CC1)N1CCCC1	1.61
CCN1CCN(c2cc(C)c3cc(NC(=O)c4cnccn4)ccc3n2)CC1	-16.2
COc1ccc(C2CC(=O)C(C=NCCO)=C(O)C2)cc1OC (stereo not drawn)	4.15
Cc1[nH]n(-c2ccccc2)c(=O)c1C=NCc1ccncc1	-58.1
O=C(Nc1ccc(C(F)(F)F)cc1)C1(c2ccccc2)CC1	-15.2
O=C(/C=C/c1ccc(NC(=O)c2ccccc2-c2ccccc2C(=O)O)cc1)c1ccccc1	25.7
CC(C)C(=O)Nc1ccc(C(=O)NNC(=O)c2ccco2)cc1	7.75
Cc1c(Cl)cccc1-c1ccc(CNCc2ccccn2)o1.Cl	8.15
Cn1c(SCc2c(Cl)cccc2Cl)nnc1-c1ccc2nonc2c1	-55.1
Cc1nc(NCc2ccco2)c2oc3ccccc3c2n1	-29.8
CCn1c(CCC(=O)N(C)CC(=O)Nc2cccc(F)c2)nc2cc(S(=O)(=O)N(C)C)ccc21	-19.3
CCN(CC(=O)NCc1cccs1)S(=O)(=O)c1cccc(Br)c1	11.9
O=C(CN1CCN(C/C=C/c2ccccc2)CC1)NC(=O)NC1CCCCC1	-74.8

SMILES	hERG current change (%, negative = inhibition) at 10uM [%]
O=C(NCCN1CCOCC1)c1cc(Sc2ccc(F)cc2F)nc2ccccc12	-42.8
CC(C)(C)NC(=O)NC(=O)CSc1nnc2ccccn12	-2.98
O=C(NNC(=O)C1CCN(Cc2ccccc2)CC1)c1cccc(Cl)c1	-14
COc1ccccc1C(=O)N/C(=C\c1ccc(Br)cc1)C(=O)NCC(=O)O	1.78
Cc1cccc(-c2nc(CN3CCCC(C(=O)NC4CCCC4)C3)c(C)o2)c1 (stereo not drawn)	-76.3
COc1ccccc1CN1CCN(C(c2ccccc2)c2ccccc2)CC1.O=C(O)C(=O)O	-55.1
Cc1cc(Cl)nc(Cl)c1C(=O)NC(=O)NCCC(C)C	6.83
CN(C)CCCN(C(=O)c1ccc(N2C(=O)CCC2=O)cc1)c1nc2c(F)cccc2s1.Cl	-0.103
O=C(COC(=O)c1cccnc1Cl)c1ccccc1	-4.84
NC(=O)[C@H]1CC2(CC(c3cccc(NC(=O)[C@H]4CCC(=O)N4)c3)=NO2)CN1C(=O)c1ccccc1C(=O)c1ccccc1 (stereo partly drawn)	14.7
CCOC(=O)C1CCCN(C(=S)Nc2ccc(OC)cc2)C1 (stereo not drawn)	5.25
COc1cc2nc(N(CCCN(C)C)C(=O)c3ccc(C(=O)c4ccccc4)cc3)sc2cc1OC.Cl	-70.4
Cc1ccc(C)n1-c1ccc(C(=O)NC2CCN(Cc3ccccc3)CC2)cc1	-65.5
O=C(O)c1nn2c(c1Br)NC(c1ccccc1)CC2C(F)(F)F (stereo not drawn)	12.2
CCn1c(-c2cccnc2)n[nH]c1=S	0.542
CCOc1ccccc1NC(=O)NC1(C(=O)NCC2CCCO2)CCCCC1 (stereo not drawn)	15
Cc1cc(NCCN2CCOCC2)n2c(nc3ccccc32)c1C#N	-6.09
Cc1ccc(N2C(=O)NC(=O)/C(=C\c3cn(CC(=O)O)c4ccccc34)C2=O)cc1	16.8
COc1ccc(OC)c(/C=N/N(CCC#N)C2=NS(=O)(=O)c3ccccc32)c1	6.86
O=C(Cc1ccc(NC2=NC3CS(=O)(=O)CC3S2)cc1)NCCc1ccccc1 (stereo not drawn)	6.22
CC(C)c1ccc(N=C2N=C(N)c3ccccc32)cc1	-59.2
